An excerpt weighted towards active compounds, which were near 2.7% of everything screened.
BRCA1 expr act: increases BRCA1 expression; 1.1% of 380,000 active; MCF7-BRCA1-FFLuc reporter, luminescence, 48 h; response scale: scaled: vehicle 0%, 10 µM genistein 100%; Potency, µM (top dose mostly 46.1 µM), inactives show top-dose activation, actives largely listed as activators; also: nearly all actives have a fitted effect of over 80% in size
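Activators of BRCA1 expression were detected as increased firefly luciferase luminescence in engineered MCF7 cells after 48 h compound incubation. Signals were scaled to genistein 10 microM as full activation.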
GLP-1R inv ag: GLP-1 receptor (human) inverse agonism; P43220; HEK293 GLP-1R CRE-luciferase, luminescence, 24 h; GLP-1R form is constitutively active; Potency, µM (titrated, usually from 38.3 µM), for inactives: at the highest dose activity change, negative = inhibition, most hits filed as inhibitors; 1.6% of 410,000 active; also: % is scaled to controls: 0 for no effect and ±100 for the full control effect; nearly all actives have a fitted effect of over 55% in size
Target sequence (P43220 whole entry, looked up): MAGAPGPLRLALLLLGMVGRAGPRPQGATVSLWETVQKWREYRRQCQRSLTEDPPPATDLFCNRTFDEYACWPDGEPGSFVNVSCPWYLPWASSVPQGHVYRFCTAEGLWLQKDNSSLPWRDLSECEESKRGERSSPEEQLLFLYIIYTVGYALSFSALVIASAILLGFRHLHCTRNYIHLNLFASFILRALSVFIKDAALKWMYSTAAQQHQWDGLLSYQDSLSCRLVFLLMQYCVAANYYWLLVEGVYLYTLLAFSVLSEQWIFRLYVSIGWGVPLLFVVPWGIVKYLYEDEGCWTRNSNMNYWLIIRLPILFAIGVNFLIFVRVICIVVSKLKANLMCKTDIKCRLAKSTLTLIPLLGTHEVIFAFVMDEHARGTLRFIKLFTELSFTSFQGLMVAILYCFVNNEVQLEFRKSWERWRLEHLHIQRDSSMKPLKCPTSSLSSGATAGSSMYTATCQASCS
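HEK293 cells stably co-expressing constitutively active GLP-1R and a cAMP-responsive luciferase reporter were seeded in DMEM with 10% Nu serum, given compounds after 12 h, and incubated 24 h at 37 deg C. Luminescence was then read.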
Integrin act MD: activates integrin-mediated alleviation for muscular dystrophy | 0.064% of 350,000 active | alpha7betagal myoblasts, beta-gal FDG fluorescence, 48 h | AID 624291 | Potency, µM (doses to about 38.3 µM), for the others: top-dose activation, most hits filed as activators;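 also: 100% = response of the positive control SU9516; nearly all actives have a fitted effect of over 60% in size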
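alpha7betagal+/- myoblasts (passage 13, 250/well) treated 48 h at 37C with compounds at 1:260 dilution of DMSO stock. Lysed, then beta-galactosidase activity read as FDG fluorescence (ex 480/em 540) after 30 min, with pre-read for autofluorescence.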
GLP-1R agonist: activates the human GLP-1 receptor; P43220; HEK293 GLP-1R CRE-luciferase, luminescence, 4-6 h; cells express a hypersensitive GLP-1R form; Potency, µM (top dose mostly 45.6 µM), for the others: at the top dose activation, usual class: activators; 0.007% of 380,000 active; also: % of control where 0% means no effect
GLP1R cytotox: cytotoxicity counter-screen for GLP-1 receptor inverse agonists | HEK293 cAMP-luciferase reporter cells, luminescence, 24 h | Potency, µM (doses to about 38.3 µM), inactives show at the top dose activity change, negative = inhibition, usual class: inhibitors | 0.13% of 410,000 active | AID 624418;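 also: loss of luciferase light is scored as toxicity; % is scaled to controls: 0 for no effect and ±100 for the full control effect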
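A 23 nL compound transfer followed 12 hours of cell culture at 37 deg C; exposure then lasted 24 hr. Luciferase assay detection reagent was dispensed and plates read for luminescence after a 12 min room-temperature wait.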
* hit, by the source's call; ? = inconclusive; . = no result shown; [ ] = remark or other dose. Calls follow the shape of the dose curve; as a rule, active = well fitted curve in the direction sought with a large enough effect; inconclusive = small, poorly fitted or top-dose-only effect, or another doubt; inactive = no such curve, though single readings can be large; an effect the other way counts as inactive or inconclusive. Potency is read from the fitted curve at half-maximal effect.

SMILES | BRCA1 expr act | GLP-1R inv ag | Integrin act MD | GLP-1R agonist | GLP1R cytotox
COC(=O)c1ccc(NC(=O)N2CCN(Cc3cc(=O)n4nc(-c5ccc(C)cc5)sc4n3)CC2)cc1 | 0% | 8% | . | . | 2%
CC(=O)OC1CCC2(C)C(=CCC3C2CCC2(C)C(C(C)=O)CCC32)C1 (configuration not stated) | . | . | . | 6% | .
O=c1oc2c(CN3CCOCC3)c(O)ccc2c2c1CCCC2 | 11% | 26% | 20% | 7% | 148%
COc1ccc2c(-c3ccccc3)cc(N3CCOCC3)nc2c1 | -37% | 10µM* | -36% | 10% | 17%
CCC/C(=C1/c2ccccc2C(=O)N1c1ccccc1)c1ccc2[nH]ccc2c1 | -80% | 4.5µM* | -15% | -3% | -4%
CSc1ccc(/C=N/N(C)S(=O)(=O)c2ccc(C)cc2)cc1 | -29% | ? | 0% | 11% | -4%
CC(Nc1nc(-c2ccc(F)cc2)cs1)c1nc2cc(C(F)(F)F)ccc2n1CCCO (configuration not stated) | -54% | 7.9µM* | -33% | -1% | -9%
CCCN1CCCc2cc(CN(CCCN3CCOCC3)C(=O)Nc3ccc(Cl)c(Cl)c3)ccc21 | . | ? | . | . | -19%
COc1cc(Br)ccc1C1CC(=O)C(C)C(c2ccc(Br)cc2OC)N1 (configuration not stated) | -6% | 10µM* | -11% | 11% | 3%
Cc1ccc(NC(=S)NC(=O)c2cccs2)cc1F | 3.5µM* | ? | -47% | 12% | ?
COc1ccc(OCC(O)CNC(C)c2ccccc2)cc1 (configuration not stated) | 5% | -24% | -17% | 3% | 4%
CC(=O)Nc1ccc(C(=O)COC(=O)C2CC2C)c(F)c1 (configuration not stated) | 6.3µM* | -16% | ? | 7% | -7%
COc1ccc(C2c3sc(=O)[nH]c3SC3C4CCC(C4)C23)cc1 (configuration not stated) | 5% | -12% | -8% | -2% | -7%
CCOc1ccc(S(=O)(=O)NCCc2csc3nc(-c4ccc(F)cc4)nn23)cc1 | . | -19% | . | . | -15%
C#Cc1ccc(C(=O)Nc2ccc(N3CCC(C)CC3)c(C(N)=O)c2)cc1 | -15% | 8.9µM* | -4% | 9% | -13%
CCc1c(C)sc2c1CCN(C(=O)Nc1cc(OC)c(OC)c(OC)c1)C2c1ccccc1 (configuration not stated) | . | 10µM* | . | . | -5%
COC(=O)c1cccc(CN2C(=O)C(C)Sc3cc(Cl)ccc32)c1 (configuration not stated) | 5µM* | ? | . | 6% | 23%
NC(=S)N/N=C1/CCSc2ccc3ccccc3c21 | -52% | 2.2µM* | 10% | 14% | 2µM*
CC(C)C(NC(=O)C1CCCCC1)C(=O)Nc1ccc2c(c1)OCCO2 (configuration not stated) | 4.5µM* | 0% | -1% | -9% | 1%
CCOC(=O)C(=CNc1ccc(Cl)cn1)C(=O)OCC | 7% | 42% | -36% | 12% | 1%
CCc1ccc(CN2CCC(Oc3ccc(C(=O)N4CCCCC4)cc3)CC2)cc1 | -29% | ? | -49% | 8% | ?
O=[N+]([O-])c1cnc(Sc2ccncn2)s1 | -97% | ? | -69% | -7% | 2.8µM*
CC1CN(Cc2ccccc2)C(=O)N(c2ccccc2)C1=O (configuration not stated) | -13% | 2% | 5% | -3% | -10%
CC1(C)Cc2c(cnn2-c2ccccc2)C(=O)/C1=N\NC(=O)c1ccccc1N | -2% | -1% | 28% | -1% | 11%
Cc1cc(C)cc(NC(=S)NCC2CCN(C(C)c3ccccc3)C2)c1 (configuration not stated) | -16% | 10µM* | -46% | 7% | -28%
SMILES | BRCA1 expr act | GLP-1R inv ag | Integrin act MD | GLP-1R agonist | GLP1R cytotox
O=C(Nc1nn(Cc2ccc(Cl)cc2)cc1Br)c1ccc(COc2ccccc2Cl)o1 | -55% | 5µM* | 6% | -3% | 5%
Cc1ccc(CNC(=O)C(C)n2ccc3cc(S(=O)(=O)N4CCCC4)ccc32)cc1 (configuration not stated) | . | -39% | . | . | -3%
Cc1ccc(S(=O)(=O)N2CCOC2C(Cl)(Cl)Cl)cc1 (configuration not stated) | -1% | 10µM* | -33% | 1% | 3%
COc1ccc(S(=O)(=O)NCCc2sc(-c3cccc(F)c3)nc2C)cc1 | 0% | ? | . | -2% | -5%
Cc1ccc(C2C(C=Nc3c(C)n(C)n(-c4ccccc4)c3=O)=C(c3ccccc3)Oc3ccccc32)cc1 (configuration not stated) | -38% | 4µM* | 35% | -8% | -1%
Cc1onc(-c2ccccc2Cl)c1C(=O)Oc1ccc(Br)cc1 | . | -3% | . | . | -4%
O=C(Nc1ccc([N+](=O)[O-])cc1)c1ccccc1F | 4.5µM* | 7% | 23% | -3% | 9%
CCOC(=O)N/N=C/c1c(F)cccc1F | 82% | 1% | 16% | 0% | 0%
CCOc1ccc(Cc2nc(N)nc(N)n2)cc1 | -26% | 0% | -17% | ? | 8%
O=C(Nc1ccc(/C=C/c2ccc(NC(=O)c3cc(S(=O)(=O)O)c4cccnc4c3O)cc2S(=O)(=O)O)c(S(=O)(=O)O)c1)c1cc(S(=O)(=O)O)c2cccnc2c1O | . | . | . | -1% | .
NC(=O)c1cccnc1Nc1cccc([N+](=O)[O-])c1 | 1.8µM* | 72%[7.66 µM] | -3% | 1% | 22%[7.66 µM]
NS(=O)(=O)c1ccc(CCNCc2ccccc2OCc2ccc(Cl)cc2)cc1 | 0% | 7.9µM* | -54% | -5% | -29%
CS(=O)(=O)N1CCN(c2nc3ccccc3s2)CC1 | 13µM* | 0% | 12% | 0% | 5%
COc1ccc(/C(N)=N/OC(=O)C2CCCCC2)cc1OC | 2.8µM* | ? | -4% | 12% | 11%
CC(C)Oc1cccc(NC(=O)C2CCN(S(=O)(=O)Cc3ccccc3)CC2)c1 | . | ? | . | . | -2%
CCc1ccc(OCC2c3cc(OC)c(OC)cc3CCN2C(=O)COc2ccccc2)cc1 (configuration not stated) | -52% | ? | . | 15% | -7%
COc1ccc(C(=O)Nc2cccc(-c3ccc(N4CCOCC4)nn3)c2)cc1OC | 84% | -5% | -5% | 23% | -22%
Cc1cc(Cl)ccc1NC(=O)Cn1nnc2sc(-c3ccccc3)cc2c1=O | . | 13% | . | . | 9%
COc1cccc(/C=N/Nc2nc3ccccc3[nH]2)c1O | -67% | ? | -50% | -4% | ?
CC(COc1ccccc1)NN (configuration not stated) | . | . | . | -4% | .
COc1ccc(NC(=S)Nc2ccccn2)c(OC)c1 | 5.6µM* | ? | 4% | 5% | -15%
CCN(CC1COc2ccccc2O1)C(=S)Nc1ccccc1 (configuration not stated) | -35% | 0% | -33% | -1% | -9%
COc1ccccc1C(=O)COC(=O)c1ccc(N(C)C)cc1 | 4µM* | -13% | -9% | 14% | -2%
Cc1cccc(NC(=O)Cn2nnc3ccccc32)c1 | 13µM* | -9% | -6% | 8% | -3%
O=C(NC1CCCCC1)N1CCc2ccccc21 | 11µM* | ? | 4% | 1% | -11%
Nc1nc(N)c2c(ccc3c2ccn3Cc2cccc([N+](=O)[O-])c2)n1 | -74% | 0.5µM* | . | -11% | ?
COc1cc(C(=O)Nc2ccc3c(c2)OCCO3)ccc1OC(C)C | ? | 1% | 0% | 5% | -8%
CCOC(=O)c1c(-c2ccccc2)csc1NC(=O)CCN1C(=O)c2ccccc2C1=O | 12% | 5% | 7% | 7% | -4%

Screening results: PubChem BioAssay, National Center for Advancing Translational Sciences (NCATS)
